Records with an inconclusive call do not appear. Active and inactive are the calls of the source. Rule for the calls, unless noted: active = hit-call score of the fitted dose curve at least 0.9, where 1 is the maximum; inconclusive = response in the unintended direction; inactive = score below 0.9.

Assay [1] can be described thus: CCTE_Harrill_HTTr_Viability_MCF7: CCTE's 6-hour Cell Viability Assessment for the High-Throughput Transcriptomics (HTTr) Platform, in MCF-7 cells cultured in DMEM + 10% fetal bovine serum, Harrill Lab (AID 2284010; active = hit-call score of the fitted dose curve at least 0.9, where 1 is the maximum; inactive = score below 0.9). The procedure, abridged:
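Propidium iodide exclusion, imaged by high-content analysis, gauged viability after a six-hour exposure across eight concentrations. Cells were MCF-7 grown in DMEM with 10% fetal bovine serum; fits run in both directions against DMSO.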

Assay [2] in a line: CCTE_Harrill_HTTr_Apoptosis_MCF7: CCTE's 6-hour Apoptosis Assessment for the High-Throughput Transcriptomics (HTTr) Platform, in MCF-7 cells cultured in DMEM + 10% fetal bovine serum, Harrill Lab (AID 2284011; active = hit-call score of the fitted dose curve at least 0.9, where 1 is the maximum; inactive = score below 0.9). A digest of the protocol:
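MCF-7 cells in DMEM + 10% fetal bovine serum were exposed to chemicals for 6 hours over an eight-point dilution series. Caspase-3/7 activation was imaged by high content imaging with CellEvent Caspase 3/7 Green; bidirectional fitting used DMSO as baseline.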

Assay [3] concerns the target Thyroid hormone receptor alpha (Rattus norvegicus) + Thyroid hormone receptor beta (Rattus norvegicus) (UniProt P18113+P63059). Briefly: TOX21_TR_LUC_GH3_Agonist_Followup: Tox21 GH3 Thyroid Hormone Receptor Agonism Luciferase Follow-Up Assay (AID 2283939). The procedure, abridged:
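Agonist-mode confirmatory run: 15 concentrations (5 nM to 92 uM final) on GH3 rat pituitary cells, 24 h at 37C/5% CO2, T3 as positive control. Luminescence read with ONE-Glo after 30 min.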

Assay [4] has as its target THRA (gene 7067) (UniProt P10827). Briefly: TOX21_TRA_COA_Agonist_Followup_ratio: Tox21 Thyroid Hormone Receptor alpha Agonism through Coactivator Recruitment Follow-Up Assay, Ratio (AID 2283948; active = hit-call score of the fitted dose curve at least 0.9, where 1 is the maximum; inactive = score below 0.9). A digest of the protocol: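 Read-out is the 520/495 nm emission ratio (ex 340 nm), scaled between DMSO-only wells as 0% and T3 wells as 100%. It reflects fluorescein-SRC-2 peptide recruitment to GST-TRα LBD detected via terbium anti-GST antibody.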

The target of assay [5] is THRB (gene 7068) (UniProt P10828). Description: TOX21_TRB_BLA_Agonist_Followup_ratio: Tox21 Thyroid Hormone Receptor beta Agonism Beta-lactamase (BLA) Follow-Up Assay, Ratio (AID 2283954). The procedure, abridged: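 Agonist mode: compounds (11-point, triplicate) incubated 18 h with HEK293T cells carrying GAL4-DBD/human TRβ-LBD and UAS-β-lactamase. Blue/green (460/530 nm) FRET ratio read after 2 h CCF4-AM loading; CellTiter-Glo viability run in the same plates.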
THRB (gene 7068), sequence (P10828 whole entry, looked up, the tested form may be a part): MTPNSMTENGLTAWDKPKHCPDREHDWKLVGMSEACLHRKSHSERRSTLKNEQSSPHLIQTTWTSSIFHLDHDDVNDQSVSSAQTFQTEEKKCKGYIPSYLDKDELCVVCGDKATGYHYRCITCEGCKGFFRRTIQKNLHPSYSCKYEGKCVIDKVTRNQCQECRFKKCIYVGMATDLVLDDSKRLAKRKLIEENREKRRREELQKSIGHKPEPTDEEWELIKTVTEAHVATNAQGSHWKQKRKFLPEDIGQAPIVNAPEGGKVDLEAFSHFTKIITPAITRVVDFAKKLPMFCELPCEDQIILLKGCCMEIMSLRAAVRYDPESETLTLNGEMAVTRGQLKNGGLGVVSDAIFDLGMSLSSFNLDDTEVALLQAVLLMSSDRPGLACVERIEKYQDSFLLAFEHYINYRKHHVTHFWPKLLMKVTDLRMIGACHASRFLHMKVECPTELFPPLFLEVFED

For assay [6] the target is unchanged. Briefly: TOX21_TRB_COA_Agonist_Followup_ratio: Tox21 Thyroid Hormone Receptor beta Agonism through Coactivator Recruitment Follow-Up Assay, Ratio (AID 2283963; active = hit-call score of the fitted dose curve at least 0.9, where 1 is the maximum; inactive = score below 0.9). The procedure, abridged: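 Cell-free TR-FRET coactivator recruitment: GST-tagged TRβ LBD (5.0 nM) with 0.10% BSA incubated with compound, then fluorescein-SRC-2 peptide (200 nM) and Tb-anti-GST antibody (2 nM) added. 520:495 nm ratio normalized to DMSO (0%) and T3 (100%).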

The target in assay [7] is Retinoic acid receptor RXR-alpha (Homo sapiens) (UniProt P19793). Description: TOX21_TR_RXR_BLA_Agonist_Followup_ratio: Tox21 Thyroid Hormone Receptor beta Retinoid X Receptor alpha (RXRa) Agonism Beta-lactamase (BLA) Follow-Up Assay, Ratio (AID 2283968). A digest of the protocol:
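Agonist mode: compounds given to RXRa-bla HEK293T cells at 11 concentrations, triplicate, 16 h at 37C/5% CO2. Readout is the 460:530 nm blue/green ratio after 2 h substrate loading at room temperature; DMSO baseline, 9-cis retinoic acid control.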

The nature of assay [8]: TOX21_TR_RXR_BLA_Agonist_Followup_viability: Viability Assessment in the Tox21 Thyroid Hormone Receptor beta Retinoid X Receptor alpha (RXRa) Agonism Beta-lactamase (BLA) Follow-Up Assay (AID 2283970). A digest of the protocol:
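CellTiter-Glo ATP luciferase read-out of cell viability, multiplexed with the beta-lactamase reporter run. RXRa-bla HEK293T cells in charcoal-stripped serum medium were exposed 16 h at 37C; data fitted both directions relative to DMSO.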

Assay [9] has as its system DIO1 (gene 1733). Description: CCTE_GLTED_hDIO1: CCTE's human Deiodinase 1 (DIO1) Inhibition Assay, Great Lakes Toxicology and Ecology Division (GLTED) Lab (AID 2283987).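 Note: isolated human DIO1 enzyme in a cell-free setup rather than cells; enzyme activity read as free iodide liberated from substrate via Sandell-Kolthoff colorimetry.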 The procedure, abridged:
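Cell-free human DIO1 enzyme was incubated with test chemical for 3 h, and iodide released from substrate was measured by Sandell-Kolthoff absorbance. Loss of signal versus DMSO baseline indicated inhibition; plates were run in triplicate.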

For assay [10], the target named is Nucleoli Translocation, AR (gene 367) (UniProt P10275). Description: UPITT_HCI_U2OS_AR_TIF2_Nucleoli_Antagonist: University of Pittsburgh U2OS Androgen Receptor-Transcriptional Intermediary Factor 2 (AR-TIF2) Antagonism High Content Imaging Assay for Nucleoli Translocation (AID 2283997). A digest of the protocol:
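Antagonism is read as loss of nucleolar AR-RFP signal relative to DHT, imaged in U2OS cells also carrying GFP-TIF2. Compounds screened at 20 uM final, 0.2% DMSO; primary actives retested in triplicate.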

Assay [11] addresses Ratio of Nucleoli Translocation and Cytoplasm, AR (gene 367) (UniProt P10275). Description: UPITT_HCI_U2OS_AR_TIF2_Nucleoli_Cytoplasm_Ratio_Agonist: University of Pittsburgh U2OS Androgen Receptor-Transcriptional Intermediary Factor 2 (AR-TIF2) Agonism High Content Imaging Assay for Ratio of Nucleoli Translocation and Cytoplasm (AID 2284000).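 Note: hits raise the red nucleolar to cytoplasm ratio above vehicle.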 The procedure, abridged: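 Compounds tested at 20 uM final in primary screen (0.2% DMSO) and 0.195-50 uM final in dose-response (0.5% DMSO). Imaging of human U2OS cells bearing RFP-AR and GFP-TIF2; endpoint is nucleoli/cytoplasm red signal ratio, positive direction relative to DMSO.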

Assay [12] is described as follows: CCTE_Harrill_HTTr_CellCount_MCF7: CCTE's Cell Proliferation Assessment for the High-Throughput Transcriptomics (HTTr) Platform, Harrill Lab (AID 2284012).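 Note: cells exposed to compound for six hours; intended direction is loss of nuclei count meaning fewer cells.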 The procedure, abridged:
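Cell count from high-content imaging of Hoechst-labeled nuclei serves as viability/growth readout. Chemicals were applied to MCF-7 cells in eight concentrations for six hours, with fitting in both directions relative to DMSO.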

Assay [13] addresses Nucleoli Translocation, AR (gene 367) (UniProt P10275). Description: UPITT_HCI_U2OS_AR_TIF2_Nucleoli_Agonist: University of Pittsburgh U2OS Androgen Receptor-Transcriptional Intermediary Factor 2 (AR-TIF2) Agonism High Content Imaging Assay for Nucleoli Translocation (AID 2283998). The procedure, abridged: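 Cells express human AR fused to red fluorescent protein and TIF2 fused to GFP. Red fluorescence in the nucleolar region was quantified by high-content imaging and fitted as gain-of-signal against a DMSO baseline. Compounds were tested at 0.195 to 50 uM final (0.5% DMSO).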

The target of assay [14] is Ratio of Nucleoli Translocation and Cytoplasm, AR (gene 367) (UniProt P10275). Description: UPITT_HCI_U2OS_AR_TIF2_Nucleoli_Cytoplasm_Ratio_Antagonist: University of Pittsburgh U2OS Androgen Receptor-Transcriptional Intermediary Factor 2 (AR-TIF2) Antagonism High Content Imaging Assay for Ratio of Nucleoli Translocation and Cytoplasm (AID 2283999).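 Note: antagonists lower the DHT-driven ratio of nucleolar to cytoplasmic red signal.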 The procedure, abridged: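 High-content imaging of red fluorescence ratio, nucleoli versus cytoplasm, in U2OS expressing AR-RFP and TIF2-GFP, fitted relative to DHT. Compounds tested once at 20 uM final, then 0.195 to 50 uM final in serial dilution.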
Ratio of Nucleoli Translocation and Cytoplasm, AR (gene 367), sequence (P10275 whole entry, looked up): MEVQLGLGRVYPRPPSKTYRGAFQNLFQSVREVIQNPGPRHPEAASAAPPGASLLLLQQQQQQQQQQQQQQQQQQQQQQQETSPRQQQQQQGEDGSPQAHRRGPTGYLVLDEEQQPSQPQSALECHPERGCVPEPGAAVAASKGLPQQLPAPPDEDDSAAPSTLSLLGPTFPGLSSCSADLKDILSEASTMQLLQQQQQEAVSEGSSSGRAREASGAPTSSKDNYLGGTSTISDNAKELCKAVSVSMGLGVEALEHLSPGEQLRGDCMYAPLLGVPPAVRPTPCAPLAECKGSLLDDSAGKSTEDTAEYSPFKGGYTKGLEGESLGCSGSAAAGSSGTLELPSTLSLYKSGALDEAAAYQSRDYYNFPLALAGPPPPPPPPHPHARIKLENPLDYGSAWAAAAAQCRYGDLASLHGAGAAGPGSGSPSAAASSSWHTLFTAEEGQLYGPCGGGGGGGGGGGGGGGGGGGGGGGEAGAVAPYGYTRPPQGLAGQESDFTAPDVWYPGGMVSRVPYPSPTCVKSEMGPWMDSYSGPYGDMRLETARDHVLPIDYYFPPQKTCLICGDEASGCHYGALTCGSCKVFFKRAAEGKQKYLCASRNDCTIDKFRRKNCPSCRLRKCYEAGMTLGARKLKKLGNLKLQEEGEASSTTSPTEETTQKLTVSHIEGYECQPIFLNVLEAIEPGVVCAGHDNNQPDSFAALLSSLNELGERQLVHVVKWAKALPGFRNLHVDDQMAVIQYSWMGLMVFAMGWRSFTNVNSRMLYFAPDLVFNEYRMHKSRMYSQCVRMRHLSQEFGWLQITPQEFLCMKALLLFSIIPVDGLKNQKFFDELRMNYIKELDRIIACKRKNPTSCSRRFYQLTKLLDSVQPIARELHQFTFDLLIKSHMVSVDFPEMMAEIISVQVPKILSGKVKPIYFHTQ

Assay [15] is described as follows: CCTE_Shafer_MEA_acute_spike_number: CCTE's Neural Acute Assay for Total Number of Spikes, Shafer Lab (AID 2284008; active = hit-call score of the fitted dose curve at least 0.9, where 1 is the maximum; inactive = score below 0.9;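 for AC50: curve fitted for decrease in spike count so AC50 reflects inhibitors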). A digest of the protocol:
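Primary rat cortical neurons on 16-electrode MEA wells; on DIV 13 or 15, 40-min baseline then 40-min recording with compound (0.03-40 uM) at 37 C. Spikes detected at 8x rms noise; percent change versus baseline, DMSO as negative control.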

A short description of assay [16]: CCTE_Shafer_MEA_acute_firing_rate_mean: CCTE's Neural Acute Assay for Mean Firing Rate, Shafer Lab (AID 2284009; active = hit-call score of the fitted dose curve at least 0.9, where 1 is the maximum; inactive = score below 0.9;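 note: analyzed for loss of signal so actives lower firing rate relative to DMSO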). A digest of the protocol: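 Primary rat cortical neurons on 16-electrode MEA wells were exposed on DIV 13 or 15 to compound (0.03-40 uM). Spike counts per recording time, averaged over electrodes, were compared between 40-min baseline and 40-min post-exposure recordings as percent change.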

Nucleoli Translocation, AR (gene 367), sequence (P10275 whole entry, looked up, the tested form may be a part): as the sequence (P10275 whole entry, looked up) above
Thyroid hormone receptor alpha (Rattus norvegicus) + Thyroid hormone receptor beta (Rattus norvegicus), sequence (P63059 whole entry, looked up): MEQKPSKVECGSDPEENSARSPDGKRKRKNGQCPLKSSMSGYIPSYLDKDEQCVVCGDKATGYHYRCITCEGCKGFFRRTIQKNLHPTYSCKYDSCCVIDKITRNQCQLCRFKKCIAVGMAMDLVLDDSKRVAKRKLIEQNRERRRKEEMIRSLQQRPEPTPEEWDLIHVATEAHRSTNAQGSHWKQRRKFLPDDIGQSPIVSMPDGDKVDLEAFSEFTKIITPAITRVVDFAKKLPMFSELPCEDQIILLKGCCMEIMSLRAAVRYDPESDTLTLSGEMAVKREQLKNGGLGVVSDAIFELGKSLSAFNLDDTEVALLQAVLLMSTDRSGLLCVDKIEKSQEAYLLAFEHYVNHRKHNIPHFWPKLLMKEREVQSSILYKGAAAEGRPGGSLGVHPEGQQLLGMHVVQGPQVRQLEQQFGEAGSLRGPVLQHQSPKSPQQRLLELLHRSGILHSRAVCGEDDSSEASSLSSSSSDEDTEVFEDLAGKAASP
Thyroid hormone receptor alpha (Rattus norvegicus) + Thyroid hormone receptor beta (Rattus norvegicus), sequence (P18113 whole entry, looked up): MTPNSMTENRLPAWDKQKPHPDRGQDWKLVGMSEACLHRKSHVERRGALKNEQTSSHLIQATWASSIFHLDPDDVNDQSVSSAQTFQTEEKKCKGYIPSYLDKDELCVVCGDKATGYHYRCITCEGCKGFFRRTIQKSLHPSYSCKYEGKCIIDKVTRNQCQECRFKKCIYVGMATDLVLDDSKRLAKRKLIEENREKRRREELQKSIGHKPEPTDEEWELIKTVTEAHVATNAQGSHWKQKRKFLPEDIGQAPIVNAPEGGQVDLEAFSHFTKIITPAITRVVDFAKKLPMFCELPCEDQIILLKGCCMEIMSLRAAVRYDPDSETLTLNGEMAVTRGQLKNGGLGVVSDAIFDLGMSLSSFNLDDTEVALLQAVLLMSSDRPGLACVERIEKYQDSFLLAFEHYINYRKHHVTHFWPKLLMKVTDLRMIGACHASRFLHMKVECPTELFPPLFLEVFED
THRA (gene 7067), sequence (P10827 whole entry, looked up, the tested form may be a part): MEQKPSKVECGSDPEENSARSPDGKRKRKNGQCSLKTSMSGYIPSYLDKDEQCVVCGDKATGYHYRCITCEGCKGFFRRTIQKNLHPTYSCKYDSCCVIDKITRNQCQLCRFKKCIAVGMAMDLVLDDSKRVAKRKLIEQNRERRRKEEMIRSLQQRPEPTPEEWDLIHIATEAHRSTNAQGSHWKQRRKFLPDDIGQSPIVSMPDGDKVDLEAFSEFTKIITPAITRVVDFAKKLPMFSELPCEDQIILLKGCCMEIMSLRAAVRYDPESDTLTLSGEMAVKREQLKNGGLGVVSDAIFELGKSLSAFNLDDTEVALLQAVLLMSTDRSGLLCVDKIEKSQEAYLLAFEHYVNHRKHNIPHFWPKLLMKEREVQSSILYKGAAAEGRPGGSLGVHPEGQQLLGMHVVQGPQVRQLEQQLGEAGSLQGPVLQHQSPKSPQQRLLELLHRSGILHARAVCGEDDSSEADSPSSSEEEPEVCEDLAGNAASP
Retinoic acid receptor RXR-alpha (Homo sapiens), sequence (P19793 whole entry, looked up): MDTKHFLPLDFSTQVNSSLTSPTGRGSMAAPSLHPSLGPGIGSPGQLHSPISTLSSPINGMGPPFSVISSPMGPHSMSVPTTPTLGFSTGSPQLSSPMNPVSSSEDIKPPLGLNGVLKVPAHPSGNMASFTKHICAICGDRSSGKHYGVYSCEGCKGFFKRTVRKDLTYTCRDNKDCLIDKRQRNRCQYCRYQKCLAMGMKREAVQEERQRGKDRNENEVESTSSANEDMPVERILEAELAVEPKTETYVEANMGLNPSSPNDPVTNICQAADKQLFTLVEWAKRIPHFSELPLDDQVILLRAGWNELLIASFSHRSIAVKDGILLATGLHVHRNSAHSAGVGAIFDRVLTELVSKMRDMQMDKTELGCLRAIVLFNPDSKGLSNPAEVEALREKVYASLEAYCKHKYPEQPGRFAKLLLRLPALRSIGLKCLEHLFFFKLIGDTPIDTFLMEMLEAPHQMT

Regarding `C1COCCN1`, the outcome in [1] and in assay [2] was inactive.

On to `O=S(=O)(O)c1ccc2ccccc2c1`, for which the result in assay [3], in assay [4], in [5], in assay [6], in assay [7] and in assay [8] was inactive. Moreover, the result in [1] and in assay [2] was inactive.

With `O=C(O)C(F)(F)C(F)(F)C(F)(F)C(F)(F)C(F)(F)C(F)(F)C(F)(F)C(F)(F)Cl`, in [9], the result was inactive.

With `CCCCCCC(C)OC(=O)CCCCC(=O)OC(C)CCCCCC` (configuration not stated), the result in assay [10] and in assay [11] was inactive.

As to `OC[C@@H](O)[C@@H](O)[C@H](O)[C@@H](O)CO`, the outcome in assay [1], in [2] and in [12] was inactive.

For orientation: AC50 means the concentration at which the activity in the assay is half-maximal. On to `O=C(O)C(F)(F)C(F)(F)C(F)(F)C(F)(F)C(F)(F)C(F)(F)C(F)(F)C(F)(F)C(F)(F)C(F)F`, for which the half-maximal activity concentration (AC50) in assay [9] is 88.7 µM (active).

As for `O=C(O)C(F)(F)C(F)(F)C(F)(F)C(F)(F)C(F)(F)C(F)(F)C(F)(F)C(F)(F)C(F)(F)C(F)(F)C(F)(F)C(F)(F)C(F)(F)F`, the AC50 in assay [9] is 23.7 µM (active).

`CCN(Cc1cccc(S(=O)(=O)O)c1)c1ccc(C(=C2C=CC(=[N+](CC)Cc3cccc(S(=O)(=O)O)c3)C=C2)c2ccc(O)cc2S(=O)(=O)[O-])cc1`: the AC50 in [9] was 65 µM (active). Besides, the result in assay [1], in assay [2] and in assay [12] was inactive.

On to `CCCCCCOC(=O)c1ccccc1O`, for which the molecule was called inactive in assay [10], in assay [13], in assay [14], in [11], in [15] and in [16].

For the molecule `CCCCC(CC)COP(=O)(O)OCC(CC)CCCC` (configuration not stated), the half-maximal activity concentration (AC50) in [15] was 0.00652 µM (active); in assay [16] it was 0.00651 µM (active).

For `CC(CCl)OP(=O)(OC(C)CCl)OC(C)CCl` (configuration not stated), the outcome in assay [1], in [2] and in [12] was inactive.

As for `O=C(O)C=C(C(F)(F)F)C(F)(F)F`, the concentration at half-maximal activity (AC50) in [9] is 20.2 µM (active).

For the molecule `CCCCCC=O`, the outcome in assay [1] and in assay [2] was inactive.

Turning to `C=CC(=O)OCC(F)(F)C(F)(F)C(F)(F)C(F)(F)COC(=O)C=C`, the AC50 in assay [9] was 5.82 µM (active).
